{"source": "PubChem BioAssay"}
{"biological_target": "E3 ubiquitin-protein ligase XIAP (Homo sapiens) (UniProt P98170)", "sequence (P98170 whole entry, looked up)": "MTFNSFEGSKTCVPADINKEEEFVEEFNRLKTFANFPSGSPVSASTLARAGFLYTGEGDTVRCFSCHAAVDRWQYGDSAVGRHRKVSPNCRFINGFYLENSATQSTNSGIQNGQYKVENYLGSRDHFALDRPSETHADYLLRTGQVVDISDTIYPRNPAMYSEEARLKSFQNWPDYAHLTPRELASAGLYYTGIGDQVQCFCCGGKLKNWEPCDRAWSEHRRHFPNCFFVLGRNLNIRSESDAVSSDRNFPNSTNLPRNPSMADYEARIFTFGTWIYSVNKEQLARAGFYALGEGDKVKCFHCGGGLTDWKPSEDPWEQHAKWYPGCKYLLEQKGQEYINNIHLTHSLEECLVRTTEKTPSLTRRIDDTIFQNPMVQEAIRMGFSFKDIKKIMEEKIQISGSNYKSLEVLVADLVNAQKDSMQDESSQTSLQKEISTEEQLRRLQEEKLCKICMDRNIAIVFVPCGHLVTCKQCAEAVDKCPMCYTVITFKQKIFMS", "test": "small molecules binding XIAP protein – biophysical, small-molecule microarray, fluorescence 635 nm, primary screen (AID 1181);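 also: score merges 667 nm emission and signal to noise over triplicate slides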", "conditions": "higher = more signal"}
{"smiles": "COC(=O)[C@@]1(Cc2ccc(F)cc2)[C@H]2c3cc(C(=O)N(C)C)n(CCc4ccc(O)c(O)c4)c3C[C@H]2CN1C(=O)c1ccccc1", "composite z-score": 0.122}
{"smiles": "CCOC(=O)C1=CC[C@@H](c2ccc(OC)cc2)N(S(=O)(=O)c2ccc(C)cc2)[C@H]1c1ccc(C)cc1", "composite z-score": 0.126}
{"smiles": "[N-]=[N+]=NCc1ccccc1[C@@H]1OC(c2ccc(OCCCO)cc2)=N[C@]1(Cc1ccccc1N=[N+]=[N-])C(=O)O", "composite z-score": 0.104}
{"smiles": "COC(=O)[C@@]1(Cc2ccccc2)[C@H]2c3cc(C(=O)N(C)C)n(CCSC(=N)N)c3C[C@H]2CN1C(=O)c1ccccc1", "composite z-score": -0.0592}
{"smiles": "Cc1ccc(S[C@]2(C(=O)NC(C)C)CC(=O)N(C3CCCCC3)[C@@H]2c2ccc(CO)cc2I)cc1", "composite z-score": -0.0559}
{"smiles": "COC(=O)C(CC#Cc1ccc2c(c1)[C@]1(C(=O)N2)[C@H](C(=O)N2CCc3cc(OC)c(OC)cc3C2)[C@H]2C(=O)O[C@H](c3ccccc3)[C@H](c3ccccc3)N2[C@@H]1c1ccccc1OCCO)C(=O)OC", "composite z-score": -0.11}
{"smiles": "C=CC[C@@]12N=C(c3ccc(OCCCO)cc3)O[C@@H]1c1ccccc1N(CCC)C2=O", "composite z-score": -0.132}
{"smiles": "CCC(CC)C(O)C1C=CC2C(=O)N(c3ccccc3)C(=O)C2N1Nc1ccccc1F", "note": "(stereo unspecified)", "composite z-score": 0.172}
{"smiles": "C=C(COC)/C(=C/C[C@H](OC(C)=O)c1ccccc1OCCO)c1cc(C(=O)OC)ccc1OC", "composite z-score": -0.239}
{"smiles": "CN(C)CCCC[C@@H]1NC(=O)[C@@H]2C[C@H](C(=O)NCCCCCN)[C@H](c3cccc(OCCO)c3)N2C1=O", "composite z-score": -0.184}
{"smiles": "COC(=O)C[C@H]1O[C@@]2(C[C@@H]1[Si](C)(C)C)C(=O)N(C)c1ccccc12", "composite z-score": -0.0966}
{"smiles": "NC(=O)N1C(=O)C2C(C1=O)C1C=C(CCCO)C2C(C2CC2)N1Cc1sc2ccccc2c1Cl", "note": "(stereo unspecified)", "composite z-score": 0.0374}
{"smiles": "CCOC(=O)C1=CCC(c2cc3ccccc3[nH]2)N(CCN2CC(C(=O)OCC)=CCC2c2cc3ccccc3[nH]2)C1", "note": "(stereo unspecified)", "composite z-score": 1.16}
{"smiles": "COCC(=C=CC[C@H](O)c1ccccc1OCCO)C[C@H](O)COCc1ccccc1", "composite z-score": 0.151}
{"smiles": "COc1ccc([Si](C)(C)[C@@H]2[C@@H](CC(=O)N3CCC[C@H]3CO)O[C@]3(C(=O)N(Cc4ccc(N5CCOC5=O)cc4)c4ccccc43)[C@H]2C)cc1", "composite z-score": 0.0819}
{"smiles": "C=C(CCCC)C(=O)CC[C@H](OC(=O)c1ccccc1-c1ccccc1C(=O)O)c1ccc(OCCO)cc1", "composite z-score": 0.0652}
{"smiles": "COC(=O)[C@@]1(Cc2ccc(F)cc2)[C@H]2c3cc(C(=O)N4CCCC4)n(Cc4ccccn4)c3C[C@H]2CN1C(=O)c1ccccc1", "composite z-score": 0.0945}
{"smiles": "O=C1NC(=O)C2C1C=CC(C(O)c1ccc([N+](=O)[O-])cc1)N2Nc1ccccn1", "note": "(stereo unspecified)", "composite z-score": 0.103}
{"smiles": "CCCC#C[Si](O[C@H](CC)c1cn(Cc2ccccc2)nn1)(C(C)C)C(C)C", "composite z-score": -0.173}
{"smiles": "COCCCNC(=O)[C@@]1(CCC(=O)OC(C)(C)C)COC(c2ccc(OCCCO)cc2)=N1", "composite z-score": -0.0272}
{"smiles": "C=C(CCCC)/C(=C/C[C@H](OC(C)=O)c1cccc(OCCO)c1)c1cnc2ccccc2c1", "composite z-score": -0.0448}
{"smiles": "CN(C)C(=O)[C@]1(Cc2ccccc2)N=C(c2ccc(OCCCO)cc2)O[C@@H]1c1ccccc1CN=[N+]=[N-]", "composite z-score": 0.0651}
{"smiles": "Cc1ccc(S[C@]2(C(=O)NCc3ccccc3)CC(=O)N(Cc3ccccc3C(F)(F)F)[C@@H]2c2ccc(CO)cc2)cc1", "composite z-score": 0.109}
{"smiles": "CCCN1C(=O)[C@]2(CCC(=O)OC(C)(C)C)N=C(c3ccc(OCCCO)cc3)O[C@@H]2c2ccccc21", "composite z-score": 0.118}
{"smiles": "C[N+](C)(C)CCCC[C@@H]1NC(=O)[C@H]2C[C@@H](C(=O)NCCCCCNC(=O)CS)[C@@H](c3cccc(OCCO)c3)N2C1=O", "composite z-score": -0.102}
{"smiles": "CO[C@H]1O[C@H](CO)[C@@H](OC(=O)Nc2ccccc2-c2ccccc2)[C@H](OC(=O)Nc2ccccc2)[C@H]1OC(=O)Nc1ccccc1", "composite z-score": 0.0479}
{"smiles": "CC(C)=C1C(=O)C(c2ccccc2)=C2CN3C(=O)N(CCc4ccccc4)C(=O)[C@]3(C)[C@H]21", "composite z-score": 0.387}
{"smiles": "C[C@]1(C(=O)O)c2ccccc2C(=O)N(Cc2cc(F)cc(C(F)(F)F)c2)[C@H]1c1ccc(CO)cc1", "composite z-score": -0.167}
{"smiles": "CN(C)CCCNC(=O)[C@@]1(Cc2ccccc2I)c2ccccc2C(=O)N(C2CCCCC2)[C@H]1c1ccc(CO)cc1", "composite z-score": 0.223}
{"smiles": "C#CCN1[C@@H](Cc2ccccc2)C(=O)O[C@H](Cc2ccccc2)[C@@H]1/C=C/C1CC1", "composite z-score": -0.208}
{"smiles": "CCCc1cc2c(n1CCc1ccc(Cl)cc1)C(C)C1CN(C(=O)c3ccccc3)C(C)(C(=O)OC)C21", "note": "(stereo unspecified)", "composite z-score": 0.527}
